Key:
[1] = target: Ephrin type-A receptor 5 (Homo sapiens) (UniProt P54756); conditions: at 10 µM
[2] = target: Ephrin type-A receptor 4 (Homo sapiens) (UniProt P54764); conditions: at 1 µM
[3] = target: Ephrin type-A receptor 4 (Homo sapiens) (UniProt P54764); conditions: at 10 µM
[4] = target: T1, Ephrin type-B receptor 1 (Homo sapiens) (UniProt P54762); conditions: at 10 µM
T1 sequence (whole entry): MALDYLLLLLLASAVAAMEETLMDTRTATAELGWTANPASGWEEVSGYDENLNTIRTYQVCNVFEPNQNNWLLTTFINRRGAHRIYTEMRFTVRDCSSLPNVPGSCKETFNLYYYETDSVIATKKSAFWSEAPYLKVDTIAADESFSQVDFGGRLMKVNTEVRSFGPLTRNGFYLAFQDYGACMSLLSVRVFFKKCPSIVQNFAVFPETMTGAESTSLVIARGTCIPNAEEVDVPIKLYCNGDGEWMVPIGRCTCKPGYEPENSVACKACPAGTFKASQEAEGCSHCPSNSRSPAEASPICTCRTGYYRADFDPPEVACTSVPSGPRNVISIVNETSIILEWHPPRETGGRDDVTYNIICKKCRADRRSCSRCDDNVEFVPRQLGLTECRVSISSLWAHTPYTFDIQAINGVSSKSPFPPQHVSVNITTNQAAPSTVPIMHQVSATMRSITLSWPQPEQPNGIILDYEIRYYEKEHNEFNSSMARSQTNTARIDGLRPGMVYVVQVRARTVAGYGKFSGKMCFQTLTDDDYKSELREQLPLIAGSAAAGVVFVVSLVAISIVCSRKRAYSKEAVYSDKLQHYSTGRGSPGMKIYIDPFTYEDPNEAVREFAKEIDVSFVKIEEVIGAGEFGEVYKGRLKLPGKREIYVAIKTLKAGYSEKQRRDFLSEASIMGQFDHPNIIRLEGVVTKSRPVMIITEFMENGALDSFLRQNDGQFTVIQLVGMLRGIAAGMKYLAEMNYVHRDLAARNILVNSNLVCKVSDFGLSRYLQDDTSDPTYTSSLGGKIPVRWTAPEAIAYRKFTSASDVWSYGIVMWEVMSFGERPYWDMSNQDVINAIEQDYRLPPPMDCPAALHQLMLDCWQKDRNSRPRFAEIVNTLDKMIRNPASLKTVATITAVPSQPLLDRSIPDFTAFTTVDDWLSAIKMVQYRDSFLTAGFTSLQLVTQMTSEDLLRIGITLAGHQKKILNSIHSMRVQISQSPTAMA

[5] = target: T2, Ephrin type-B receptor 2 (Homo sapiens) (UniProt P29323); conditions: at 1 µM
T2 sequence (whole entry): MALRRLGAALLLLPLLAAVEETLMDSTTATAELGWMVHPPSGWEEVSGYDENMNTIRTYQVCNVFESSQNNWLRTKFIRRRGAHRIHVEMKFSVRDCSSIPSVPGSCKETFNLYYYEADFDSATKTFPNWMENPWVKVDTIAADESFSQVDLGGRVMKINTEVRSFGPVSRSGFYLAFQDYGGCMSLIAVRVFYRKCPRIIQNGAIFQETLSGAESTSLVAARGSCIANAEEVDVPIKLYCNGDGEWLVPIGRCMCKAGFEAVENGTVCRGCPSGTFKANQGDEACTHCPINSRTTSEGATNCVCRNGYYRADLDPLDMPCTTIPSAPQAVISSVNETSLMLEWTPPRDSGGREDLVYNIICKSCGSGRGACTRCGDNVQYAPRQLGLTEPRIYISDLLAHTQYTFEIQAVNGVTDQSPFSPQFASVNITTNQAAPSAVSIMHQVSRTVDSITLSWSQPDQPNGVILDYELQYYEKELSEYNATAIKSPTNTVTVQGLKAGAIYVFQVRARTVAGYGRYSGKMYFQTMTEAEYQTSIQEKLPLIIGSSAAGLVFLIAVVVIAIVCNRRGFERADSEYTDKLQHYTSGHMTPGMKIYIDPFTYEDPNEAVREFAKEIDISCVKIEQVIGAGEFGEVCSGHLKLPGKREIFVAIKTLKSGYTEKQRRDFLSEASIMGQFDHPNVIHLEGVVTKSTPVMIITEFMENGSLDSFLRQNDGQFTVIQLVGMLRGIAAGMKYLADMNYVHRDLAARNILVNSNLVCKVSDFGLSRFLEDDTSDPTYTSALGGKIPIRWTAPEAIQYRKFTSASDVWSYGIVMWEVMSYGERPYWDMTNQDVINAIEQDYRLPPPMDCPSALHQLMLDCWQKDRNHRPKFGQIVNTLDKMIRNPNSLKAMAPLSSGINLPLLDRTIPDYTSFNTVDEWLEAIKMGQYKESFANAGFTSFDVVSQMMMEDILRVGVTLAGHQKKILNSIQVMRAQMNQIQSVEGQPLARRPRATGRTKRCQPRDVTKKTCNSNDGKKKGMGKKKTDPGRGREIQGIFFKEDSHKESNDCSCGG

[6] = target: T2, Ephrin type-B receptor 2 (Homo sapiens); conditions: at 10 µM
[7] = target: T3, Ephrin type-B receptor 3 (Homo sapiens) (UniProt P54753); conditions: at 1 µM
T3 sequence (whole entry): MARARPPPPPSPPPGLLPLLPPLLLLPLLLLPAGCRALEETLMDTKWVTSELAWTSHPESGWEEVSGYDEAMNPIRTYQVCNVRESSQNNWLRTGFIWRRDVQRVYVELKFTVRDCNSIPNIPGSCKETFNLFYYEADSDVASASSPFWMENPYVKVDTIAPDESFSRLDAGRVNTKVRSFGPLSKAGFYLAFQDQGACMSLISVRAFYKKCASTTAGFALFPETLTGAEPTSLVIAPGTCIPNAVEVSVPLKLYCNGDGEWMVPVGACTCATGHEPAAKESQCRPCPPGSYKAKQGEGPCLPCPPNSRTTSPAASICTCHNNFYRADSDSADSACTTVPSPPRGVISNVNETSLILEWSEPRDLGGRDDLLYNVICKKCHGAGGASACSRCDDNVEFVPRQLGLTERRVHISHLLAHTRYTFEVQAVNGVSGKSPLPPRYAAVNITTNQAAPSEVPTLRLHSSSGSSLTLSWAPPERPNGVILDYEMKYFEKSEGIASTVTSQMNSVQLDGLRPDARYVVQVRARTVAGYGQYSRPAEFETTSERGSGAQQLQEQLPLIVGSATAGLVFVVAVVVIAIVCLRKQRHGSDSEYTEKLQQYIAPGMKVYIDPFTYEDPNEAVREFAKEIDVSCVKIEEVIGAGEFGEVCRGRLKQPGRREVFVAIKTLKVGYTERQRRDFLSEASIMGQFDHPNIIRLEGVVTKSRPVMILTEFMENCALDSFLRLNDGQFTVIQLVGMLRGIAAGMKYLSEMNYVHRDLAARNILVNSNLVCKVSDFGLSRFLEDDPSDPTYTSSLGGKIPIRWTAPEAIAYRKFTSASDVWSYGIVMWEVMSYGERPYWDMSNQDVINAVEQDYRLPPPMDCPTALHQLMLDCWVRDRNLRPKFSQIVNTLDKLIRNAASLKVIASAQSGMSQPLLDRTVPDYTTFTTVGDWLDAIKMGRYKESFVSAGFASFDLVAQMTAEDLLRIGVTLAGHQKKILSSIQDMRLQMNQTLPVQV

[8] = target: T3, Ephrin type-B receptor 3 (Homo sapiens); conditions: at 10 µM
[9] = target: T4, Ephrin type-A receptor 3 (Homo sapiens) (UniProt P29320); conditions: at 10 µM
T4 sequence (whole entry): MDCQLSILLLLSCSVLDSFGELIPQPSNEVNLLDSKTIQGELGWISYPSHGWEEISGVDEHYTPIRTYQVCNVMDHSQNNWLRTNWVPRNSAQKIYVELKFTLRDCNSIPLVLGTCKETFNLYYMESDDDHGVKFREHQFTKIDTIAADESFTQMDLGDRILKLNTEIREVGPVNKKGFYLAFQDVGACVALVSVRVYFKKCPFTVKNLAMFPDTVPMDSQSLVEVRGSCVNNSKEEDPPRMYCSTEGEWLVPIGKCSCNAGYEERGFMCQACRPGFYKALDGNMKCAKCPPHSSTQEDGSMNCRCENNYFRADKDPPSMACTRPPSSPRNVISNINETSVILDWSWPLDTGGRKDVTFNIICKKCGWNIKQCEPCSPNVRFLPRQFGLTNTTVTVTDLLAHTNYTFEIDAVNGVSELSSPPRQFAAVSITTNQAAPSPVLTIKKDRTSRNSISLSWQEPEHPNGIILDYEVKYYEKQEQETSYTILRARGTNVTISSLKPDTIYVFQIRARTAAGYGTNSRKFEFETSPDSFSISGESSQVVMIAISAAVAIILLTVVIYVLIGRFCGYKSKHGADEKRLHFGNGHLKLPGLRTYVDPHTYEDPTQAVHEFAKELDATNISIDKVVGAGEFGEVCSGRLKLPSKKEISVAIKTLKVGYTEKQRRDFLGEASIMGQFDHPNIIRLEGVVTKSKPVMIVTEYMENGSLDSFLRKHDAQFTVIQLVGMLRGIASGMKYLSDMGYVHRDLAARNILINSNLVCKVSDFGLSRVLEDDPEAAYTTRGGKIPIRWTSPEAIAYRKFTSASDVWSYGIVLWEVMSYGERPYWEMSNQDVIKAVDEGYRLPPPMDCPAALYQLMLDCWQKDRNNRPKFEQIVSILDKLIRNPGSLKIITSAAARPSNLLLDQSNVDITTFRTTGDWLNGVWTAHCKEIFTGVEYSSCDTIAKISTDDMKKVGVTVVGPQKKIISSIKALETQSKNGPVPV

[10] = target: T1, Ephrin type-B receptor 1 (Homo sapiens); conditions: at 1 µM
[11] = target: T5, Ephrin type-B receptor 4 (Homo sapiens) (UniProt P54760); conditions: at 1 µM
T5 sequence (whole entry): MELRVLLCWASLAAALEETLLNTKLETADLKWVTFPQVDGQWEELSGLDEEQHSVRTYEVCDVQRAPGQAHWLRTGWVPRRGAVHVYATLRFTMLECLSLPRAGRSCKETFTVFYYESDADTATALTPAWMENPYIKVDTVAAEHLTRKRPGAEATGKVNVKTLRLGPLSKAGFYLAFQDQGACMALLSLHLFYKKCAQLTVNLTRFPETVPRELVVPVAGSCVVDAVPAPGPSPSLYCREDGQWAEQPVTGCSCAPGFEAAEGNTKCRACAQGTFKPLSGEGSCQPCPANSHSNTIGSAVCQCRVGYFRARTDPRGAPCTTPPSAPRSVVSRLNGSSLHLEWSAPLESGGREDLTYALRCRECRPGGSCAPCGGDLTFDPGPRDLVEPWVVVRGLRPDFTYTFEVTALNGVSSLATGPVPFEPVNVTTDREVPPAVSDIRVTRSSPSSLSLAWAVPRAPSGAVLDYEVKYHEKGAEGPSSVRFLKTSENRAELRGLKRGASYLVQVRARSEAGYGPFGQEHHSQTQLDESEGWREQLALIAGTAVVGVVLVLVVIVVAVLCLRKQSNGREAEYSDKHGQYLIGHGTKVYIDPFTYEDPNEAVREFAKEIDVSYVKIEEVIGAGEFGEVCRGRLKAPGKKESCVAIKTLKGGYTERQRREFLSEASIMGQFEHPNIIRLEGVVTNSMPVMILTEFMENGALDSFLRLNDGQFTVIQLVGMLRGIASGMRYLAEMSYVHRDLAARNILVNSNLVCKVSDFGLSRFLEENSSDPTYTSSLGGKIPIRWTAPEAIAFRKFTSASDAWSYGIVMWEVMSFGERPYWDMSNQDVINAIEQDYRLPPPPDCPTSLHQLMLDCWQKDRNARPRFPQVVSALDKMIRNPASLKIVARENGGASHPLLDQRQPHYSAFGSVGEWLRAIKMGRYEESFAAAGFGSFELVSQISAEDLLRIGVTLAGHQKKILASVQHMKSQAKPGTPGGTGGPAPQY

[12] = target: T5, Ephrin type-B receptor 4 (Homo sapiens); conditions: at 10 µM
[13] = target: Receptor tyrosine-protein kinase erbB-4 (Homo sapiens) (UniProt Q15303); conditions: at 1 µM
[14] = target: Receptor tyrosine-protein kinase erbB-4 (Homo sapiens) (UniProt Q15303); conditions: at 10 µM
[15] = target: Focal adhesion kinase 1 (Homo sapiens) (UniProt Q05397); conditions: at 1 µM
[16] = target: Ephrin type-A receptor 7 (Homo sapiens) (UniProt Q15375); conditions: at 1 µM
[17] = target: Ephrin type-A receptor 7 (Homo sapiens) (UniProt Q15375); conditions: at 10 µM

Sequence of Ephrin type-A receptor 7 (Homo sapiens) (Q15375 28-998 limits assumed): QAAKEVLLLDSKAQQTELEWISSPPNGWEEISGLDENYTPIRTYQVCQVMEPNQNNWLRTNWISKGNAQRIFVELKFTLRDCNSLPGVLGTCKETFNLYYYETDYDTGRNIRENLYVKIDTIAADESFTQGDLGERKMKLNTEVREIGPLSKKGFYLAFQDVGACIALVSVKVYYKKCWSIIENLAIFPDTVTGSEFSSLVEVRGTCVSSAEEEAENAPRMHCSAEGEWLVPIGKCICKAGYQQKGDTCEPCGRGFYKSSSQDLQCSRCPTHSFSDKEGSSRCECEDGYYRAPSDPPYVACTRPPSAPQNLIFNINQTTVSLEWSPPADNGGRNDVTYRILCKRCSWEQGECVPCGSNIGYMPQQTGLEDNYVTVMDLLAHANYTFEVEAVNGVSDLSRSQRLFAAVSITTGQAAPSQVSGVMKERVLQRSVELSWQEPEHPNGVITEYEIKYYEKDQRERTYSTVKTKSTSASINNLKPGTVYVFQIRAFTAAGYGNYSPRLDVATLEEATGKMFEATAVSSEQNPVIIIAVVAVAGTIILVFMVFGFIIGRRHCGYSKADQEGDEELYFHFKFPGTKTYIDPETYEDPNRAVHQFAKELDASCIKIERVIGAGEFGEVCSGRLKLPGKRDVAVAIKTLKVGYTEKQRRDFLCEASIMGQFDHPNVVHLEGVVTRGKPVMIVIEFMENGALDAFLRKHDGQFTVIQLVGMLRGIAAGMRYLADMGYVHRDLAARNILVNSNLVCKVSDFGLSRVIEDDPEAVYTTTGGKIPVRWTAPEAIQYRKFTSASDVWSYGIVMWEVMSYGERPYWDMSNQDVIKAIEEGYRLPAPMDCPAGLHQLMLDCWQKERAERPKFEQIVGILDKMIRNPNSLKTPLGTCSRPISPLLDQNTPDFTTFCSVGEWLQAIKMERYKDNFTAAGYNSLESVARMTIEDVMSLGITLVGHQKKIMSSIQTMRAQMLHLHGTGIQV
Sequence of Ephrin type-A receptor 4 (Homo sapiens) (P54764 whole entry): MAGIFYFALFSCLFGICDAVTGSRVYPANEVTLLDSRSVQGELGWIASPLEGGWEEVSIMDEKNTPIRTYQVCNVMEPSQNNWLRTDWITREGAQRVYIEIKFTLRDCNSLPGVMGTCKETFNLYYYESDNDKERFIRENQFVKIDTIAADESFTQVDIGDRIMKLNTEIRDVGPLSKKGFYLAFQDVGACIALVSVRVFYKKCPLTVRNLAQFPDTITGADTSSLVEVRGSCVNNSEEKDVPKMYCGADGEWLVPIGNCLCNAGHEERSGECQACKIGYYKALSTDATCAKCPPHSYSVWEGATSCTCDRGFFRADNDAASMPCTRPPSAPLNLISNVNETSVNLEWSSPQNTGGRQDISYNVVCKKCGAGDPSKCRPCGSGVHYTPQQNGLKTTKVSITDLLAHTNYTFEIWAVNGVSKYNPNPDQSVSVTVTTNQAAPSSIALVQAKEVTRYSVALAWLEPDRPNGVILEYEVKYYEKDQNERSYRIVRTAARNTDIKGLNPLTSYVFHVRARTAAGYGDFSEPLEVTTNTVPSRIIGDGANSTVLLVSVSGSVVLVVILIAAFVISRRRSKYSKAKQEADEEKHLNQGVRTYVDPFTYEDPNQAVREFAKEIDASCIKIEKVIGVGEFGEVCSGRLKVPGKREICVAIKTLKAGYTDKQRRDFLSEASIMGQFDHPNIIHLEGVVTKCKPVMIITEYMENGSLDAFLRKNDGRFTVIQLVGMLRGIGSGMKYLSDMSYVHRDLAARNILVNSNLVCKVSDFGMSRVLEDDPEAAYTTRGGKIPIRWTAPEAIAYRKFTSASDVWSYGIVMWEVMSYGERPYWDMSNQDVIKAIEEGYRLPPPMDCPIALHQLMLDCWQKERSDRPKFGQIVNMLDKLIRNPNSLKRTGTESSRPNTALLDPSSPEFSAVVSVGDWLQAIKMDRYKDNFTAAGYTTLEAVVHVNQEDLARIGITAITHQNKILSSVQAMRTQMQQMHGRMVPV
Sequence of Focal adhesion kinase 1 (Homo sapiens) (Q05397 2-1052 limits assumed): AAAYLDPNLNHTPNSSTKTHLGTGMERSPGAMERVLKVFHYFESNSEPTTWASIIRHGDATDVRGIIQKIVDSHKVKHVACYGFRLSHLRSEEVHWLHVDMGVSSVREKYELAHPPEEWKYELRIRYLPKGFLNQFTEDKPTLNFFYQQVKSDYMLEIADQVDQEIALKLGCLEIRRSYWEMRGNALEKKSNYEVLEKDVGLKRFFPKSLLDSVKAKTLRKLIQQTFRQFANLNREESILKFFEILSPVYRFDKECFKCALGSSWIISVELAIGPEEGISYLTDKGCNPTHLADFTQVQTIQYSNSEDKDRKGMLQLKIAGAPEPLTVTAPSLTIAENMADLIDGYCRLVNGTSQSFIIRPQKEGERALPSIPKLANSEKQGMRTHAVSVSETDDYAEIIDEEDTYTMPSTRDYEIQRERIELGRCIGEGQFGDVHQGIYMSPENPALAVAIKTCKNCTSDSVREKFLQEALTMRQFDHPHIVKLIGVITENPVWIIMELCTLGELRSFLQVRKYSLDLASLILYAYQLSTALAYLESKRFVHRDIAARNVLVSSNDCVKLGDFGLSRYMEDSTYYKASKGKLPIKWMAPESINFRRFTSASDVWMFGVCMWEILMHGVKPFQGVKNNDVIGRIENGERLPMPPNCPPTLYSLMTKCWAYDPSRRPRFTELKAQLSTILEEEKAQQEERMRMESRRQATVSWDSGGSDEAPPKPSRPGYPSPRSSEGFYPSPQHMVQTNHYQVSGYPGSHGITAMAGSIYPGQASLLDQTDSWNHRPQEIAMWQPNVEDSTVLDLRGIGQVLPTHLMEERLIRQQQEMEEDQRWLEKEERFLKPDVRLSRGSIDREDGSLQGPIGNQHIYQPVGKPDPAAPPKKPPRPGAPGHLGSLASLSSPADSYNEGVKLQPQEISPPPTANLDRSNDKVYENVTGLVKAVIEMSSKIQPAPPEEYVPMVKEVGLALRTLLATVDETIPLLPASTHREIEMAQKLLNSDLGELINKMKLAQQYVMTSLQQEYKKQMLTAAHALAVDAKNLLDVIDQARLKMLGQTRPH
Sequence of Receptor tyrosine-protein kinase erbB-4 (Homo sapiens) (Q15303 whole entry): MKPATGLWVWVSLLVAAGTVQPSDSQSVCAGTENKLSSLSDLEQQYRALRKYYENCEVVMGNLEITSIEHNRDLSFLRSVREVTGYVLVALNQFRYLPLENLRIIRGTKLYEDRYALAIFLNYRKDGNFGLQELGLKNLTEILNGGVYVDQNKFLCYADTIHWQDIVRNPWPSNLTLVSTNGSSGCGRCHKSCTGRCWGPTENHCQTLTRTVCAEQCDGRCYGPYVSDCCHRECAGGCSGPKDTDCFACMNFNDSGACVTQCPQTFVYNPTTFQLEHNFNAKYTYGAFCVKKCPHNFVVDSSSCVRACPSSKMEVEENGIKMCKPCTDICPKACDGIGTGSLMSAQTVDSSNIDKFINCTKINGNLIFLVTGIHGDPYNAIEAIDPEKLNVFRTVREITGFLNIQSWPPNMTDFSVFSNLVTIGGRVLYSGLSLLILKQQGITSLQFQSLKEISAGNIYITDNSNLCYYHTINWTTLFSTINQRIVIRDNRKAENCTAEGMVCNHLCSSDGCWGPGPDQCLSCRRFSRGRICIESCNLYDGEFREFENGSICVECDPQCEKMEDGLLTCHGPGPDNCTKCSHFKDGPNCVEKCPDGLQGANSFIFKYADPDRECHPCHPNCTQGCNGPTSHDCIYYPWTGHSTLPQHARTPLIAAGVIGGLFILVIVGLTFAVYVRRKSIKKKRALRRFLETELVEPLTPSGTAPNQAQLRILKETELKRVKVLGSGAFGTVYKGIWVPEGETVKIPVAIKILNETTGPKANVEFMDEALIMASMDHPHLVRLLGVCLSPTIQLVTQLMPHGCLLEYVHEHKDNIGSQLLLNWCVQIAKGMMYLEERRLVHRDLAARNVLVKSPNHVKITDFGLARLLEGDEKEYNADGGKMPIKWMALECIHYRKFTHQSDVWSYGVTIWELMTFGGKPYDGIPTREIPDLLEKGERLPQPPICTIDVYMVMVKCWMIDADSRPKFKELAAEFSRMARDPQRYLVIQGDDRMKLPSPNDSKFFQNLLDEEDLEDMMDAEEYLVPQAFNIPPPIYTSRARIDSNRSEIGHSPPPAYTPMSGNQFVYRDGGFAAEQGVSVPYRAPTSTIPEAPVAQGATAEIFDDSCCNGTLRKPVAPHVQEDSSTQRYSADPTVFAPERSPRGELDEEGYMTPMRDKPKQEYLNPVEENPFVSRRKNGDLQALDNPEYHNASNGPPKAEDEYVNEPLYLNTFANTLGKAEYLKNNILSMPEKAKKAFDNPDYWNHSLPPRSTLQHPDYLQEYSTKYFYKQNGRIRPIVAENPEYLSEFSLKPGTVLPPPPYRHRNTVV

CCOc1nc(NC(=O)Cc2cc(OC)ccc2OC)cc(N)c1C#N
residual activity [1]: 74%

O=C1Cc2c([nH]c3ccc([N+](=O)[O-])cc23)-c2ccccc2N1
residual activity [2]: 105% | residual activity [3]: 105% | residual activity [4]: 81% | residual activity [5]: 106% | residual activity [6]: 107% | residual activity [7]: 124% (inactive) | residual activity [8]: 113%

NC(=O)c1ccc(-c2nc(-c3ccc4c(c3)OCCO4)c(-c3ccccn3)[nH]2)cc1
residual activity [9]: 94% | residual activity [10]: 93% | residual activity [4]: 85% | residual activity [5]: 96% | residual activity [6]: 24% | residual activity [7]: 117% (inactive) | residual activity [8]: 98% | residual activity [11]: 85% | residual activity [12]: 41% | residual activity [13]: 89% | residual activity [14]: 59%

CN([C@@H](Cc1ccc(OS(=O)(=O)c2cccc3cnccc23)cc1)C(=O)N1CCN(c2ccccc2)CC1)S(=O)(=O)c1cccc2cnccc12
residual activity [6]: 131% | residual activity [7]: 116% (inactive) | residual activity [15]: 119%

CCOC(=O)c1c(C)[nH]c(/C=C2\C(=O)Nc3ccccc32)c1C
residual activity [9]: 99% | residual activity [16]: 97% | residual activity [17]: 93% | residual activity [10]: 97% | residual activity [15]: 133%

Reference: ChEMBL document CHEMBL2218924, “A broad activity screen in support of a chemogenomic map for kinase signalling research and drug discovery” (Biochem J, 2013)
